Experimental findings from PubChem BioAssay (NCATS) are described below.

The structures appear in SMILES notation. Values joined by “and” are separate entries in the source; they are usually repeats but may differ in a detail not shown here. Identical values can stand only once. Results filed as inconclusive are left out. More than one record can exist for a structure, and the calls need not agree. Active and inactive are the calls of the source. Unless noted, the call rests on the fitted dose curve; in most records, active means well fitted curve in the direction sought with a large enough effect; inconclusive means small, poorly fitted or top-dose-only effect, or another doubt; inactive means no such curve, though single readings can be large; an effect the other way counts as inactive or inconclusive.

A short description of test [1]: Primary qHTS for small molecule stabilizers of the endoplasmic reticulum resident proteome: Secreted ER Calcium Modulated Protein (SERCaMP) assay (AID 1508630). A digest of the protocol: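 The SH-SY5Y reporter protocol was run at 3 concentrations up to 38.3 uM (primary) or 11 concentrations (follow-up): 16 h compound, 100 nM thapsigargin for 4 h, then extracellular luciferase luminescence.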
(In general: Quantitative high-throughput screening tests each substance at several concentrations.)

The nature of test [2]: A High-Content qHTS Against Drug Library for the Identification of Small Molecules that Inhibit DYT1 Early Onset Primary Dystonia-Associated Cell Pathology (AID 1645839; calls by dose curve; further: series mostly up to about 46 µM). A digest of the protocol:
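High-content imaging quantified EGFP-TorsinA mislocalization in HEK293-derived cells inducibly expressing DYT1 mutant torsinA, after 48 h exposure to compound given together with tetracycline induction. Cell count served as a toxicity channel alongside %pathology.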

For test [3], the target named is Cytochrome P450 2D6 (Homo sapiens) (UniProt P10635). The experiment in a line: Cytochrome P450 family 2 subfamily D member 6 (CYP2D6) small molecule antagonists: luciferase biochemical (cell-free) qHTS assay (AID 1645840; active means well fitted curve in the direction sought with a large enough effect in the repeat runs; an effect the other way counts as inactive or inconclusive; further: nearly all actives have a fitted effect of over 55% in size; further: potency means the concentration at half of the fitted maximal effect). A digest of the protocol:
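P450-Glo CYP2D6 system: proluciferin substrate converted by enzyme to luciferin, read by luminescence proportional to activity. Enzyme-substrate mix with compound 10 min at room temperature, then NADPH regeneration 1 h before detection reagent.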

Test [4] can be described thus: Primary qHTS for inhibitors of nuclear receptor binding SET domain protein 2 (NSD2) in an isogenic RCH-ACV NSD2 p.E1099K mutant (9B) (AID 1645876). Further: nearly all actives have a fitted effect of over 70% in size. Further: potency means the concentration at half of the fitted maximal effect.
Test [5] can be described thus: Primary qHTS for inhibitors of nuclear receptor binding SET domain protein 2 (NSD2) in an RCH-ACV wild type WT cells (2C) (AID 1645877). Further: nearly all actives have a fitted effect of over 70% in size. Further: potency means the concentration at half of the fitted maximal effect.
Test [6] has as its target Cytochrome P450 2C9 (Homo sapiens) (UniProt P11712). Nature of the test: Cytochrome P450 family 2 subfamily C member 9 (CYP2C9) small molecule antagonists: luciferase biochemical (cell-free) qHTS assay (AID 1645842; active means well fitted curve in the direction sought with a large enough effect in the repeat runs; an effect the other way counts as inactive or inconclusive; further: nearly all actives have a fitted effect of over 55% in size; further: potency means the concentration at half of the fitted maximal effect). A digest of the protocol:
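P450-Glo CYP2C9 system: proluciferin substrate with enzyme in mix containing 0.4% BSA, 10 min at room temperature, then NADPH regeneration solution added and incubated 1 h at 37C. Detection reagent stopped reaction; luminescence read after 20 min as RLU.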

Test [7] deals with Cytochrome P450 3A4 (Homo sapiens) (UniProt P08684). Nature of the test: Cytochrome P450 family 3 subfamily A member 4 (CYP3A4) small molecule antagonists: luciferase qHTS assay (AID 1645841; active means well fitted curve in the direction sought with a large enough effect in the repeat runs; an effect the other way counts as inactive or inconclusive; further: nearly all actives have a fitted effect of over 45% in size). The procedure, abridged: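 Luminescent CYP3A4 activity readout: compounds plus enzyme-substrate mix 10 min at room temperature, reaction started with NADPH regenerating system for 1 h, stopped with detection reagent, read after 20 min. Ketoconazole served as control.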
Sequence of Cytochrome P450 3A4 (Homo sapiens) (P08684 whole entry, looked up): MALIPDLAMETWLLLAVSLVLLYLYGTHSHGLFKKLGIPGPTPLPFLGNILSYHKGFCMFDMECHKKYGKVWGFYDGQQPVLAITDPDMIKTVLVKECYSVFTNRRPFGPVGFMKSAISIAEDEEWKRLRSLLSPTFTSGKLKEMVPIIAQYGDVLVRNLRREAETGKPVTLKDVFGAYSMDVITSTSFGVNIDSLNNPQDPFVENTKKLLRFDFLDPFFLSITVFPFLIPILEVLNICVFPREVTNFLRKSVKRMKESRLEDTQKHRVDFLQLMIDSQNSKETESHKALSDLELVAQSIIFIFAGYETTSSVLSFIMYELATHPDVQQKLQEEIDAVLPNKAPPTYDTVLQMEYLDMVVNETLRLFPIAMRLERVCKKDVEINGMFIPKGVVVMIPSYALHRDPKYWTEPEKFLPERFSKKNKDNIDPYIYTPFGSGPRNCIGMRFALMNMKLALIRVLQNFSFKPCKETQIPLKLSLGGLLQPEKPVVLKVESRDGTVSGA

Another test concerns the target Papain (Carica papaya) (UniProt P00784). The experiment in a line: Primary qHTS assay for inhibitors of the protease papain (AID 1645873).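 Further: papain turnover of Z-FR-AMC read as the AMC fluorescence gain over 10 min.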 Further: potency means the concentration at half of the fitted maximal effect.

Sequence of Cytochrome P450 2D6 (Homo sapiens) (P10635 whole entry, looked up): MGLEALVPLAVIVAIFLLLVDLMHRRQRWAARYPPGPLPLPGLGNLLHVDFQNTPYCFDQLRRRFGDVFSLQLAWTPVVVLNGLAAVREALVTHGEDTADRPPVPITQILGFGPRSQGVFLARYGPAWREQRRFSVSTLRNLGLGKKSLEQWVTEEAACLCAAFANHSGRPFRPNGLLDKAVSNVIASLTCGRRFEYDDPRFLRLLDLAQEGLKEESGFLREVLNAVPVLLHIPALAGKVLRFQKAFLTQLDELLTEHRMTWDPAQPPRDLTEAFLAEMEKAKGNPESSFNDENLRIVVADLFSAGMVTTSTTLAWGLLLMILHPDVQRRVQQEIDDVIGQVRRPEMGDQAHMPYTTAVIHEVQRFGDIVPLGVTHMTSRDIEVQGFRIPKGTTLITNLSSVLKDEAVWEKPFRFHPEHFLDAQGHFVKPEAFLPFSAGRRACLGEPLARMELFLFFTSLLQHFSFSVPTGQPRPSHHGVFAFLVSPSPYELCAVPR
Sequence of Cytochrome P450 2C9 (Homo sapiens) (P11712 whole entry, looked up): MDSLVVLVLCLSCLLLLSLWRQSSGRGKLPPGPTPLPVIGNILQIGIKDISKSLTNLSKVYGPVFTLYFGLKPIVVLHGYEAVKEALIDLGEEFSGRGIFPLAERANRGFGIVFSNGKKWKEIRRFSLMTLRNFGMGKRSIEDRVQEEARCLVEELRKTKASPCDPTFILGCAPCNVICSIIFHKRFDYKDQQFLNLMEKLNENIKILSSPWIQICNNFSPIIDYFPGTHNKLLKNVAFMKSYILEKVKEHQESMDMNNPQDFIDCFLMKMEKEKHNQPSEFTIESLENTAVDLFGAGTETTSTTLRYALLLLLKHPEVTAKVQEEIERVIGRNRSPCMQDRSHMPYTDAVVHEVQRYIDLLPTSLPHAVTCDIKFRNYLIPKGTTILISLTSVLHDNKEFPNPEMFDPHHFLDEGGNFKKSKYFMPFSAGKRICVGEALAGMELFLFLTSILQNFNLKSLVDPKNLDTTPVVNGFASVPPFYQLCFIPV
Sequence of Papain (Carica papaya) (P00784 whole entry, looked up): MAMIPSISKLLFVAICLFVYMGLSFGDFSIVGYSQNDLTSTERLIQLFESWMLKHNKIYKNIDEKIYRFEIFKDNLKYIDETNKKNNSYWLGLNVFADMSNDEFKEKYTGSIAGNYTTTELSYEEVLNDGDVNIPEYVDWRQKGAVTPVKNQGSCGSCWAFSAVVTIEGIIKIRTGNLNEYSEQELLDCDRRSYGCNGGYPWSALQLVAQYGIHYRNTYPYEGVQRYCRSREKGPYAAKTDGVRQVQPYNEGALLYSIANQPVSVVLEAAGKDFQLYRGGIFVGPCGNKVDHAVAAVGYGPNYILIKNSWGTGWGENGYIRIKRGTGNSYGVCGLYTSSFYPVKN

Regarding `CCCCCCNC(=O)n1cc(F)c(=O)[nH]c1=O`, the Potency entry in test [1] and in test [2] was “inactive” each time. In addition, the Potency in test [3] is 15.5 µM (active); in test [4], 8.41 µM (active) and 10.5 µM (active); in test [5], 7.5 µM (active) and 8.33 µM (active).

Turning to `CC(C)(C#N)c1cc(Cn2cncn2)cc(C(C)(C)C#N)c1`, the Potency result in test [1], in test [2], in test [3], in test [4] and in test [5] was “inactive” each time. Besides, the Potency in test [6] is 6.17 µM (active).

On to `CCC(=O)O[C@]1(C(=O)SCF)[C@H](C)C[C@H]2[C@@H]3C[C@H](F)C4=CC(=O)C=C[C@]4(C)[C@@]3(F)[C@@H](O)C[C@@]21C`, for which the Potency entry in test [1], in test [2], in test [3] and in test [5] was “inactive” throughout.

Consider `CCn1cc(C(=O)O)c(=O)c2cc(F)c(N3CCN(C)CC3)cc21`, for which the Potency result in test [1], in test [2] and in test [4] was “inactive” throughout.

With `CCC(C)(C)c1ccc(CC(C)CN2C[C@@H](C)O[C@@H](C)C2)cc1` (stereo not given in full), the Potency result in test [1], in test [2] and in test [4] was “inactive” throughout. For the same compound, the Potency in test [3] was 4.9 µM (active).

For the compound `O=C(O)c1ccc(-n2nc(-c3ccccc3O)nc2-c2ccccc2O)cc1`, the Potency entry in test [1], in test [3] and in test [6] was “inactive” each time. In addition, the call in test [7] was inactive. Further, the Potency was 6.68 µM (active) and 4.17 µM (active) in test [4]; 5.31 µM (active) and 4.17 µM (active) in test [5].

Consider `CC(N)C12CC3CC(CC(C3)C1)C2` (stereo not given), for which the Potency result in test [1], in test [2], in test [3], in test [6], in test [4] and in test [5] was “inactive” throughout.

For `CC(C)C1CCC(C(=O)N[C@H](Cc2ccccc2)C(=O)O)CC1` (stereo not given in full), the Potency result in test [1], in test [2], in test [3] and in test [4] was “inactive” in each case.

As for `CC(C)OC(=O)C(C(=O)OC(C)C)=C1SC=CS1`, the Potency entry in test [1], in test [2], in test [4] and in test [5] was “inactive” each time.

`CCOCC(O)COc1ccc(NC(=O)CC[S+](C)C)cc1` (stereo not given): the Potency result in test [1], in test [2], in test [3], in test [6], in test [4] and in test [5] was “inactive” in each case.

In the case of `Cc1cccc(N(C)C(=S)Oc2ccc3ccccc3c2)c1`, the Potency result in test [1], in test [2] and in test [4] was “inactive” throughout. Besides, the Potency in test [6] is 11 µM (active); in test [5] it was “inactive and 14.8 µM (active)”.

In the case of `CCCN[C@H]1CCc2nc(N)sc2C1`, the Potency result in test [1], in test [2], in test [6] and in test [4] was “inactive” each time.

For the compound `Cc1oc(=O)oc1CN1CCN(c2cc3c(cc2F)c(=O)c(C(=O)O)c2n3C(C)S2)CC1` (stereo not given), the Potency entry in test [1], in test [2], in test [3], in test [6], in test [4] and in test [5] was “inactive” throughout.

With `CCN(C)C(=O)Oc1cccc([C@H](C)N(C)C)c1`, the Potency result in test [1], in test [2], in test [4] and in test [5] was “inactive” throughout.

Regarding `CN(C)CCc1c[nH]c2ccc(CS(=O)(=O)N3CCCC3)cc12`, the Potency result in test [1], in test [2], in test [3], in test [6], in test [4] and in test [5] was “inactive” throughout.

In the case of `O=S(=O)(O)CCS`, the Potency entry in test [2], in test [3], in test [6] and in test [4] was “inactive” throughout. Also, the compound was classed as inactive in test [7].

As to `NC(=O)c1ccc2[nH]ccc2c1`, the Potency result (in test [1]; in the test with Papain (Carica papaya); in test [4]; in test [5]) was “inactive” in each case.

`COC(c1ccccc1)(c1ccccc1)[C@H](Oc1nc(C)cc(C)n1)C(=O)O`: the Potency entry in test [2], in test [3], in test [6] and in test [4] was “inactive” in each case.

Take `NC(=O)c1cccc(N)c1`: the Potency entry in test [1], in test [4] and in test [5] was “inactive” in each case.

Turning to `Cc1cc(NS(=O)(=O)c2ccc(N)cc2)no1`, the Potency entry in test [2] was “inactive”.

`CNC(=O)c1cc(Oc2ccc(NC(=O)Nc3ccc(Cl)c(C(F)(F)F)c3)cc2)ccn1`: the Potency result in test [1] was “inactive”. Also, the Potency is 19.5 µM (active) in test [6]; 9.34 µM (active) and 21.1 µM (active) and 5.15 µM (active) in test [4]; 7.42 µM (active) and 5.15 µM (active) in test [5].

Turning to `O=C(O)CCn1c2c(c3ccccc31)C[C@H](NS(=O)(=O)c1ccc(F)cc1)CC2`, the Potency entry in test [2] and in test [3] was “inactive” throughout. Further, the Potency in test [6] was 17.4 µM (active).

On to `Nc1[nH]c(=O)ncc1F`, for which the Potency result in test [2], in test [3], in test [6] and in test [4] was “inactive” throughout.

On to `COc1ccc2c(c1)c(CC(=O)OCC(=O)O)c(C)n2C(=O)c1ccc(Cl)cc1`, for which the Potency entry in test [2], in test [3] and in test [6] was “inactive” in each case.

Take `C[C@@H](NCCCc1cccc(C(F)(F)F)c1)c1cccc2ccccc12`: the Potency result in test [1] is “inactive”. Besides, the Potency in test [3] is 30.9 nM (active) and 19 nM (active); in test [6] it was 26.8 µM (active); in test [4], 13.3 µM (active) and 18.6 µM (active); in test [5], 15 µM (active) and 14.8 µM (active).

With `CN(C)CCc1c[nH]c2ccc(C[C@H]3COC(=O)N3)cc12`, the Potency result in test [2], in test [3], in test [6] and in test [4] was “inactive” each time.

For the compound `CC(C)OC(=O)OCOP(=O)(CO[C@H](C)Cn1cnc2c(N)ncnc21)OCOC(=O)OC(C)C`, the Potency result in test [2], in test [3], in test [6], in test [4] and in test [5] was “inactive” each time.

For `CCCCS(=N)(=O)CCC(N)C(=O)O` (stereo not given), the Potency result (in test [1]; with Papain (Carica papaya); in test [4]) was “inactive” in each case.

Regarding `COc1cc2nc(N3CCCN(C)CC3)nc(NC3CCN(Cc4ccccc4)CC3)c2cc1OC`, in test [1], the Potency result is “inactive”. Also, the Potency is 25.1 µM (active) with Papain (Carica papaya), 4.17 µM (active) in test [4] and 2.63 µM (active) in test [5].
